The supplement of paper PMC6555819

Legend:
Assay in all cases: PBM binding z-score (relative to random genomic background probes); higher = stronger binding; sequences stand for … in GC…GCGATTGACAGCGTAGAATGAAGG
[1] = system: FXR:RXRa (NR concentration 270 nM, RXRa partner concentration 90 nM)
Procedure, shortened: (§1)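 Binding z-scores take random background probes as their reference. They come from custom Agilent 4×180K protein-binding microarrays incubated 1 h with ligand-free nuclear receptor dimers, with antibodies against each partner (one per run) detecting binding. Scanned fluorescence was regression-normalized.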

[2] = system: LXRa:RXRa (NR concentration 270 nM, RXRa partner concentration 90 nM)
Procedure, shortened: as §1

[3] = system: LXRa homodimer (NR concentration 270 nM)
Procedure, shortened: as §1

[4] = system: LXRb:RXRa (NR concentration 270 nM, RXRa partner concentration 90 nM)
Procedure, shortened: as §1

[5] = system: LXRb homodimer (NR concentration 270 nM)
Procedure, shortened: as §1

[6] = system: PPARa:RXRa (NR concentration 270 nM, RXRa partner concentration 90 nM)
Procedure, shortened: as §1

[7] = system: PPARg:RXRa (NR concentration 180 nM, RXRa partner concentration 90 nM)
Procedure, shortened: as §1

[8] = system: PPARg:RXRa 270nM:90nM, anti-RXR (NR concentration 270 nM, RXRa partner concentration 90 nM)
Procedure, shortened: as §1

[9] = system: PPARg:RXRa 30nM:10nM, anti-RXR (NR concentration 30 nM, RXRa partner concentration 10 nM)
Procedure, shortened: as §1

[10] = system: PPARg:RXRa 90nM:30nM, anti-RXR (NR concentration 90 nM, RXRa partner concentration 30 nM)
Procedure, shortened: as §1

[11] = system: PPARg:RXRa DBDmut IVT, anti-RXR (DBD mutation: RXRa K156A/R161A, NR concentration 270 nM, RXRa partner concentration 90 nM)
Procedure, shortened: as §1

[12] = system: PPARg:RXRa IVT, anti-PPARg (NR concentration 270 nM, RXRa partner concentration 90 nM)
Procedure, shortened: as §1

[13] = system: PPARg DBDmut:RXRa IVT, anti-PPARg (DBD mutation: PPARg1 K132A/R137A, NR concentration 270 nM, RXRa partner concentration 90 nM)
Procedure, shortened: as §1

[14] = system: PPARg DBDmut IVT, anti-PPARg (DBD mutation: PPARg1 K132A/R137A, NR concentration 270 nM)
Procedure, shortened: as §1

[15] = system: PPARg homodimer (NR concentration 180 nM)
Procedure, shortened: as §1

[16] = system: PXR:RXRa (NR concentration 270 nM, RXRa partner concentration 90 nM)
Procedure, shortened: as §1

[17] = system: PXR homodimer (NR concentration 270 nM)
Procedure, shortened: as §1

[18] = system: RARa:RXR (NR concentration 270 nM, RXRa partner concentration 90 nM)
Procedure, shortened: as §1

[19] = system: RARa homodimer (NR concentration 270 nM)
Procedure, shortened: as §1

[20] = system: RARb:RXRa (NR concentration 270 nM, RXRa partner concentration 90 nM)
Procedure, shortened: as §1

| Sequence | PBM binding z-score [1] | PBM binding z-score [2] | PBM binding z-score [3] | PBM binding z-score [4] | PBM binding z-score [5] | PBM binding z-score [6] | PBM binding z-score [7] | PBM binding z-score [8] | PBM binding z-score [9] | PBM binding z-score [10] | PBM binding z-score [11] | PBM binding z-score [12] | PBM binding z-score [13] | PBM binding z-score [14] | PBM binding z-score [15] | PBM binding z-score [16] | PBM binding z-score [17] | PBM binding z-score [18] | PBM binding z-score [19] | PBM binding z-score [20] |
| --- | --- | --- | --- | --- | --- | --- | --- | --- | --- | --- | --- | --- | --- | --- | --- | --- | --- | --- | --- | --- |
| CAAACTTGGTCACGAAAGGTCAAAGTCGAATGAC | 5.56 | 6.11 | 5.72 | 5.74 | 2.04 | 5.22 | 4.84 | 5.24 | 2.75 | 4.59 | 2.71 | 4.16 | 0.428 | 0.593 | 4.33 | 6.21 | 1.66 | 6.77 | 3.25 | 4.68 |
| GGAACGAGGGTAAGTTGATAGCAGAGTTTGATGG | -0.0165 | -0.0993 | -0.232 | -0.276 | -0.358 | 0.189 | 0.422 | 0.00426 | -0.0948 | -0.0902 | 1.59 | 0.763 | 0.619 | 0.0122 | 0.193 | 0.0431 | 0.405 | -0.00911 | 0.262 | 0.727 |
| CCTAGCAGTCCAGGGTCACTCAAGCATTTCGCTT | 1.93 | 1.87 | -0.123 | 2.26 | -0.47 | 3.08 | 0.115 | 1.17 | -0.788 | 0.355 | -0.136 | 0.647 | -1.3 | -1.13 | 1.01 | 2.58 | 2.51e-05 | 3.02 | -0.3 | 2.33 |
| AGAACGAGGGCAATGAGTTGATCGCACGGGTGGC | 0.0662 | 0.0988 | -0.712 | -0.452 | -0.58 | 1.33 | 1.16 | 0.618 | -0.283 | 0.0795 | 2.79 | 2.63 | 0.67 | 0.015 | -0.315 | 1.75 | 5.1 | 0.134 | -0.671 | 2 |
| CCTCGGAGGACAGAAGGTCAGTGCTGTCCGCTTT | 1.08 | 1.1 | -0.0896 | 0.672 | -0.597 | 1.49 | -0.509 | 0.452 | -0.825 | -0.242 | -0.0749 | -0.108 | -0.925 | -2 | 1.55 | 1.18 | -0.686 | 1.65 | -0.0741 | 3.28 |
| ACTAGTTGGTCAGCTGAGGTCACACGCAATTCGG | 4.13 | 3.59 | 2.5 | 3.3 | 0.152 | 3.71 | 1.57 | 2.37 | 0.407 | 1.44 | 1.54 | 2.63 | 0.387 | 0.616 | 2.87 | 5.51 | 1.79 | 4.68 | 0.262 | 3.53 |
| TCTGCTAGGTCAGTTGGTCGGCTAACGAGCTGCC | 0.77 | 0.605 | -0.503 | 0.189 | 0.554 | 1.17 | -0.329 | 1.54 | 1.35 | 1.7 | 2.4 | 2.52 | -0.323 | 0.245 | -0.547 | -0.0242 | -0.996 | 0.254 | -0.776 | 3.2 |
